In article PMC7862700, “An all-to-all approach to the identification of sequence-specific readers for epigenetic DNA modifications on cytosine”:

Tests used:
Test in all cases: DAPPL (digital affinity profiling via proximity ligation, sequencing); 10 mM Tris-HCl pH 7.5, 50 mM NaCl, 1 mM DTT, 4% glycerol, room temperature, 30 min; GST-TFs on glutathione beads, 16-mer random dsDNA library, 0.1% formaldehyde crosslink after washing; high values mean tight binding
Conditions in all cases: protein: recombinant; tags: N-terminal GST; dsDNA, one strand shown
FLI1 = target: T1, FLI1 (Homo sapiens, UniProt Q01543 1-452)
T1 sequence: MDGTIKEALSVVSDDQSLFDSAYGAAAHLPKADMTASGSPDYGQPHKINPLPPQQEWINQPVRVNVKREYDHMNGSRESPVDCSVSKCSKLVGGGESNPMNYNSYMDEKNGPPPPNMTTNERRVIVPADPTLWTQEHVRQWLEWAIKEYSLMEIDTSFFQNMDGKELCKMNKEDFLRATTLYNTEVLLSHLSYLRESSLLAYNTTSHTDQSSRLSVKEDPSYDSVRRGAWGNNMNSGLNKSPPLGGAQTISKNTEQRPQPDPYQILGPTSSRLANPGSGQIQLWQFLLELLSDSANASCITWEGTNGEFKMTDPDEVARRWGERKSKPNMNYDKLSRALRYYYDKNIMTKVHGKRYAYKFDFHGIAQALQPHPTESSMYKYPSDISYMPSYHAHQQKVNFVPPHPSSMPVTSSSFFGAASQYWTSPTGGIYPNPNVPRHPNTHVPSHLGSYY
Procedure, shortened: (§1)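 After expression in yeast as GST fusions, human transcription factors were bound to glutathione beads, DNA-barcoded and mixed with a tag-only sample. The pools were incubated with 200 nmole of a 16-mer random double-stranded DNA library in Tris/NaCl/DTT/glycerol buffer (30 min, room temperature), washed and crosslinked with 0.1% formaldehyde. Proximity ligation with BsaI/T4 ligase ran for 1 h at 37 °C, before PCR amplification and sequencing on an Illumina NextSeq500. Binding signal is a hexamer's read frequency for a factor divided by its frequency for the tag-only sample.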

ELK1 = target: T2, ELK1 (Homo sapiens, UniProt P19419 1-428)
T2 sequence: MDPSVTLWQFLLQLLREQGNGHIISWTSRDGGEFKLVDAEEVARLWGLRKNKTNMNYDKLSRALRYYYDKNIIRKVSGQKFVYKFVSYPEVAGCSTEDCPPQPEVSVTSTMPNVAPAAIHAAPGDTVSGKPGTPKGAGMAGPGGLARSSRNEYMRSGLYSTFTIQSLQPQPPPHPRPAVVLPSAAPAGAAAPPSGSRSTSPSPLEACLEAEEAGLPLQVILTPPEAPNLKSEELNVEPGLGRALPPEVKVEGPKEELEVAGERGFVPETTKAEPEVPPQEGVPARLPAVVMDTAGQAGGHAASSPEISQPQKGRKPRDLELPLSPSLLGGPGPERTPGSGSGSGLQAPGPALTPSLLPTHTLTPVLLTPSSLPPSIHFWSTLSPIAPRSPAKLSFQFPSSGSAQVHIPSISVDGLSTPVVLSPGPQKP
Procedure, shortened: as §1

GABPA = target: T3, GABPA (Homo sapiens, UniProt Q06546 1-454)
T3 sequence: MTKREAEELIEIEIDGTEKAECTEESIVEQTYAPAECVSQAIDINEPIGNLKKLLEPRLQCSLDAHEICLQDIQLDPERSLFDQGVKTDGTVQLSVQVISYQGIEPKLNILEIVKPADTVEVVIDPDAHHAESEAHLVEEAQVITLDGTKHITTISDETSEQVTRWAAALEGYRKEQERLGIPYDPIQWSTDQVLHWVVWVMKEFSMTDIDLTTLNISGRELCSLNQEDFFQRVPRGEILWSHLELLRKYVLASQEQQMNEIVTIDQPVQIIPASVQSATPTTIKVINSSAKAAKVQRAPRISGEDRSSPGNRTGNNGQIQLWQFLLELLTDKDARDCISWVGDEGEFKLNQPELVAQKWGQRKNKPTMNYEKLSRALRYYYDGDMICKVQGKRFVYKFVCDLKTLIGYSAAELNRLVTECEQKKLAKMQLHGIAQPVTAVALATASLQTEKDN
Procedure, shortened: as §1

ERG = target: T4, ERG (Homo sapiens, UniProt P11308 1-479)
T4 sequence: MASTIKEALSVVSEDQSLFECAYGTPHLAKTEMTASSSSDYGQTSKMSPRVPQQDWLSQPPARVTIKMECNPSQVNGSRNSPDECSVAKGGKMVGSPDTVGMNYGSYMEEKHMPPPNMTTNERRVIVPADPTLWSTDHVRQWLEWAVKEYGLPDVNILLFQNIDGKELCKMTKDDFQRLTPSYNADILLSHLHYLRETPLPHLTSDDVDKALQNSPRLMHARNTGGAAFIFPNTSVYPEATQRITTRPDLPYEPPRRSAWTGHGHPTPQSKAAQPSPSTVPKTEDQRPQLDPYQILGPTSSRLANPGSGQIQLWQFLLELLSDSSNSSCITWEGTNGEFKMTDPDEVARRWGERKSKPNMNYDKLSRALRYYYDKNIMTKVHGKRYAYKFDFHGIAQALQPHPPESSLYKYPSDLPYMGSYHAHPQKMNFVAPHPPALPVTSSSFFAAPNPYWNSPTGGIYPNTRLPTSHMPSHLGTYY
Procedure, shortened: as §1

ELF1 = ELF1 (Homo sapiens, UniProt P32519 1-619)
Procedure, shortened: as §1

EHF = target: T5, EHF (Homo sapiens, UniProt Q9NZC4 1-300)
T5 sequence: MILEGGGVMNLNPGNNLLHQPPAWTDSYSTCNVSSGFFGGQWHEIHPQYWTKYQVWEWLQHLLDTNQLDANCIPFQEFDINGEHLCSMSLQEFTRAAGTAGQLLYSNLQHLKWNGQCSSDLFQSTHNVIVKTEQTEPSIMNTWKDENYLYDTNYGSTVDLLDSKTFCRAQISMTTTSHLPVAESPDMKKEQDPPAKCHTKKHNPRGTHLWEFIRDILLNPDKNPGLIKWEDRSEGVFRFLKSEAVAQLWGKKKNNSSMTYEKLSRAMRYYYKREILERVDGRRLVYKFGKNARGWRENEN
Procedure, shortened: as §1

SPI1 = SPI1 (Homo sapiens, UniProt P17947 1-270)
Procedure, shortened: as §1

SPIB = SPIB (Homo sapiens, UniProt Q01892 1-262)
Procedure, shortened: as §1

ELK3 = target: T6, ELK3 (Homo sapiens, UniProt P41970 1-407)
T6 sequence: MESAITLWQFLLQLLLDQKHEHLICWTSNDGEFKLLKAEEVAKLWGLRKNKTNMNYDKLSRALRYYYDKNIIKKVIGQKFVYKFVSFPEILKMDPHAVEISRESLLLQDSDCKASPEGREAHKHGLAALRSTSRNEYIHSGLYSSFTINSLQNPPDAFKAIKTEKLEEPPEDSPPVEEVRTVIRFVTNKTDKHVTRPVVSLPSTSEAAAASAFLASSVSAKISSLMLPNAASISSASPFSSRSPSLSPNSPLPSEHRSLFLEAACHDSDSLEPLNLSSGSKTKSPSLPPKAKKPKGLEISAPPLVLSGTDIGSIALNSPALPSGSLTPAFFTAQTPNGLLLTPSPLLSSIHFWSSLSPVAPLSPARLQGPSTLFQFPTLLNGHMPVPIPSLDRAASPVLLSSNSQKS
Procedure, shortened: as §1

Sequence of ELF1 (P32519 whole entry): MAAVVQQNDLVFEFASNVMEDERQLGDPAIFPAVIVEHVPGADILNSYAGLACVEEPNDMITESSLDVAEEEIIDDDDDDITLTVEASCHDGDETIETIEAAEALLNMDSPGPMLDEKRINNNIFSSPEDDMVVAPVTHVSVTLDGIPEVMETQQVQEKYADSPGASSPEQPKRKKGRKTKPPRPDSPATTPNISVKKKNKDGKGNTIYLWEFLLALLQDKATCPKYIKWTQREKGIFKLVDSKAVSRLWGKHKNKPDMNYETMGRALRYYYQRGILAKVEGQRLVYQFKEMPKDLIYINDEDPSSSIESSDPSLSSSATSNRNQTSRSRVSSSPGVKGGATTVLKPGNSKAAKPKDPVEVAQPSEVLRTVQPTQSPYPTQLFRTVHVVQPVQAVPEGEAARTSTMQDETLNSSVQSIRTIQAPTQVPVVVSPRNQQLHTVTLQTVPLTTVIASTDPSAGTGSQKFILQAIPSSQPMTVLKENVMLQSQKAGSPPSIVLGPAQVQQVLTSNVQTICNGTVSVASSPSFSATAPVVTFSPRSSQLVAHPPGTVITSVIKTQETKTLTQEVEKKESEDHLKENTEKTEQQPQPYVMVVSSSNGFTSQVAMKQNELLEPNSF
Sequence of SPIB (Q01892 whole entry): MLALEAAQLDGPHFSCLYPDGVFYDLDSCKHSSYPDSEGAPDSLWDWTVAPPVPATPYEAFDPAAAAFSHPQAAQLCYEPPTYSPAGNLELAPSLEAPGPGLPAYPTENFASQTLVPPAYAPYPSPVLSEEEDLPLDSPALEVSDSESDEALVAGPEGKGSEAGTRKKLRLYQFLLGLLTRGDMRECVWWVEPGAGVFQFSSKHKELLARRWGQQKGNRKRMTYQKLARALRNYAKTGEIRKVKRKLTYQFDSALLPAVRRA

ATTCGA
binding signal (FLI1): 1.3 fold enrichment (6-mer frequency, TF over GST control)
binding signal (ELK1): 1.22 fold enrichment (6-mer frequency, TF over GST control)
binding signal (GABPA): 1.37 fold enrichment (6-mer frequency, TF over GST control)
binding signal (ERG): 1.33 fold enrichment (6-mer frequency, TF over GST control)
binding signal (ELF1): 1.41 fold enrichment (6-mer frequency, TF over GST control)
binding signal (EHF): 1.29 fold enrichment (6-mer frequency, TF over GST control)
binding signal (SPI1): 1.32 fold enrichment (6-mer frequency, TF over GST control)
binding signal (SPIB): 1.38 fold enrichment (6-mer frequency, TF over GST control)
binding signal (ELK3): 1.25 fold enrichment (6-mer frequency, TF over GST control)

ATATCA
binding signal (FLI1): 1.23 fold enrichment (6-mer frequency, TF over GST control)
binding signal (ELK1): 1.24 fold enrichment (6-mer frequency, TF over GST control)
binding signal (GABPA): 1.22 fold enrichment (6-mer frequency, TF over GST control)
binding signal (ERG): 1.14 fold enrichment (6-mer frequency, TF over GST control)
binding signal (ELF1): 1.2 fold enrichment (6-mer frequency, TF over GST control)
binding signal (EHF): 1.15 fold enrichment (6-mer frequency, TF over GST control)
binding signal (SPI1): 1.13 fold enrichment (6-mer frequency, TF over GST control)
binding signal (SPIB): 1.14 fold enrichment (6-mer frequency, TF over GST control)
binding signal (ELK3): 1.11 fold enrichment (6-mer frequency, TF over GST control)

AAGTCT
binding signal (FLI1): 1.28 fold enrichment (6-mer frequency, TF over GST control)
binding signal (ELK1): 1.18 fold enrichment (6-mer frequency, TF over GST control)
binding signal (GABPA): 1.07 fold enrichment (6-mer frequency, TF over GST control)
binding signal (ERG): 1.12 fold enrichment (6-mer frequency, TF over GST control)
binding signal (ELF1): 1.14 fold enrichment (6-mer frequency, TF over GST control)
binding signal (EHF): 1.13 fold enrichment (6-mer frequency, TF over GST control)
binding signal (SPI1): 1.27 fold enrichment (6-mer frequency, TF over GST control)
binding signal (SPIB): 1.29 fold enrichment (6-mer frequency, TF over GST control)
binding signal (ELK3): 1.18 fold enrichment (6-mer frequency, TF over GST control)

ATCCTA
binding signal (FLI1): 1.54 fold enrichment (6-mer frequency, TF over GST control)
binding signal (ELK1): 1.34 fold enrichment (6-mer frequency, TF over GST control)
binding signal (GABPA): 1.37 fold enrichment (6-mer frequency, TF over GST control)
binding signal (ERG): 1.4 fold enrichment (6-mer frequency, TF over GST control)
binding signal (ELF1): 1.37 fold enrichment (6-mer frequency, TF over GST control)
binding signal (EHF): 1.3 fold enrichment (6-mer frequency, TF over GST control)
binding signal (SPI1): 1.27 fold enrichment (6-mer frequency, TF over GST control)
binding signal (SPIB): 1.48 fold enrichment (6-mer frequency, TF over GST control)
binding signal (ELK3): 1.43 fold enrichment (6-mer frequency, TF over GST control)

CCTGAC
binding signal (FLI1): 1.49 fold enrichment (6-mer frequency, TF over GST control)
binding signal (ELK1): 1.57 fold enrichment (6-mer frequency, TF over GST control)
binding signal (GABPA): 1.49 fold enrichment (6-mer frequency, TF over GST control)
binding signal (ERG): 1.48 fold enrichment (6-mer frequency, TF over GST control)
binding signal (ELF1): 1.46 fold enrichment (6-mer frequency, TF over GST control)
binding signal (EHF): 1.58 fold enrichment (6-mer frequency, TF over GST control)
binding signal (SPI1): 1.44 fold enrichment (6-mer frequency, TF over GST control)
binding signal (SPIB): 1.46 fold enrichment (6-mer frequency, TF over GST control)
binding signal (ELK3): 1.56 fold enrichment (6-mer frequency, TF over GST control)

ATTCTA
binding signal (FLI1): 1.34 fold enrichment (6-mer frequency, TF over GST control)
binding signal (ELK1): 1.21 fold enrichment (6-mer frequency, TF over GST control)
binding signal (GABPA): 1.29 fold enrichment (6-mer frequency, TF over GST control)
binding signal (ERG): 1.23 fold enrichment (6-mer frequency, TF over GST control)
binding signal (ELF1): 1.3 fold enrichment (6-mer frequency, TF over GST control)
binding signal (EHF): 1.21 fold enrichment (6-mer frequency, TF over GST control)
binding signal (SPI1): 1.23 fold enrichment (6-mer frequency, TF over GST control)
binding signal (SPIB): 1.22 fold enrichment (6-mer frequency, TF over GST control)
binding signal (ELK3): 1.18 fold enrichment (6-mer frequency, TF over GST control)

TTTACA
binding signal (FLI1): 1.18 fold enrichment (6-mer frequency, TF over GST control)
binding signal (ELK1): 1.19 fold enrichment (6-mer frequency, TF over GST control)
binding signal (GABPA): 1.25 fold enrichment (6-mer frequency, TF over GST control)
binding signal (ERG): 1.23 fold enrichment (6-mer frequency, TF over GST control)
binding signal (ELF1): 1.31 fold enrichment (6-mer frequency, TF over GST control)
binding signal (EHF): 1.31 fold enrichment (6-mer frequency, TF over GST control)
binding signal (SPI1): 1.22 fold enrichment (6-mer frequency, TF over GST control)
binding signal (SPIB): 1.24 fold enrichment (6-mer frequency, TF over GST control)
binding signal (ELK3): 1.25 fold enrichment (6-mer frequency, TF over GST control)

TCGACA
binding signal (FLI1): 1.38 fold enrichment (6-mer frequency, TF over GST control)
binding signal (ELK1): 1.27 fold enrichment (6-mer frequency, TF over GST control)
binding signal (GABPA): 1.43 fold enrichment (6-mer frequency, TF over GST control)
binding signal (ERG): 1.35 fold enrichment (6-mer frequency, TF over GST control)
binding signal (ELF1): 1.38 fold enrichment (6-mer frequency, TF over GST control)
binding signal (EHF): 1.21 fold enrichment (6-mer frequency, TF over GST control)
binding signal (SPI1): 1.28 fold enrichment (6-mer frequency, TF over GST control)
binding signal (SPIB): 1.25 fold enrichment (6-mer frequency, TF over GST control)
binding signal (ELK3): 1.35 fold enrichment (6-mer frequency, TF over GST control)
